Inconclusive results are not listed. A call without a number means that no potency is given here. Some compounds were tested as several samples or in several runs, with calls that do not always agree. Active and inactive are the calls of the source. Calls come from the whole dose curve; as a rule, active = well fitted cell-killing curve with a large enough effect in the repeat runs (not every such curve was filed as active); inconclusive = weak or mixed curves, or effect the other way; inactive = no such curve, though single readings can be large or run the other way.
experiment: qHTS assay to identify small molecule antagonists of the farnesoid-X-receptor (FXR) signaling pathway - cell viability counter screen (AID 743221); settings: FXR-bla HEK293T viability, CellTiter-Glo luminescence, 16 h; series mostly up to 62.6 µM; note: nearly all actives have a fitted effect of over 50% in size
In short: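 Luminescence from CellTiter-Glo measures cytotoxicity in GeneBLAzer FXR-UAS-bla HEK 293T cells. Cells were exposed to compounds with 50 uM chenodeoxycholic acid (final) for 16 h at 37 C, in wells also used for the reporter readout.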
Potency is the fitted concentration of half-maximal effect.

Q: For COCCOCCOCCO, which Potency is on record?
A: The Potency was “inactive”.

Q: With c1ccc2c(c1)ccc1ncccc12 as the compound, how does the Potency read?
A: Its Potency is “inactive”.

Q: For Cc1ccc(C(C)(C)C)cc1, which Potency is on record?
A: Its Potency is “inactive”.

Q: Which Potency does the source give for CCCCCCCCCCCCO here?
A: Its Potency is “inactive”.

Q: Which Potency does the source give for c1ccc2cc3ccccc3cc2c1 here?
A: Its Potency is “inactive”.

Q: With CCO[Si](CCCNC(N)=O)(OCC)OCC as the compound, how does the Potency read?
A: Its Potency is “inactive”.

Q: With Cc1ccc(S(=O)(=O)NCl)cc1 as the compound, how does the Potency read?
A: Its Potency is “inactive”.

Q: For CCC/C=C/C=O, which Potency is on record?
A: The Potency was “inactive”.

Q: With Cc1ccc(N)c([N+](=O)[O-])c1 as the compound, how does the Potency read?
A: Its Potency is “inactive”.

Q: With CC(C)(Oc1ccc(Cl)cc1)C(=O)O as the compound, how does the Potency read?
A: The Potency was “inactive”.

Q: With CC/C=C\C/C=C\C/C=C\CCCCCCCC(=O)O as the compound, how does the Potency read?
A: The Potency was “inactive”.

Q: For CNC[C@H](O)c1ccc(O)c(O)c1, which Potency is on record?
A: Its Potency is “inactive”.

Q: For C1COCCN1, which Potency is on record?
A: The Potency was “inactive”.

Q: For Brc1nc2ccccc2s1, which Potency is on record?
A: Its Potency is “inactive”.

Q: Which Potency does the source give for CN(C)/N=N/c1nc[nH]c1C(N)=O here?
A: The Potency was “inactive”.

Q: Which Potency does the source give for Cc1ccc(C)c(O)c1 here?
A: Its Potency is “inactive”.

Q: Which Potency does the source give for CCCCCCOCCOCCO here?
A: The Potency was “inactive”.

Q: Which Potency does the source give for COC(=O)c1ccc(C)cc1 here?
A: Its Potency is “inactive”.

Q: For COc1cc([C@H]2Oc3cc([C@H]4Oc5cc(O)cc(O)c5C(=O)[C@@H]4O)ccc3O[C@@H]2CO)ccc1O, which Potency is on record?
A: The Potency was “inactive”.

Q: Which Potency does the source give for NCCOCCO here?
A: The Potency was “inactive”.

Q: For C[C@]12C=CC(=O)C=C1CC[C@H]1[C@@H]3C[C@@H](O)[C@](O)(C(=O)CO)[C@@]3(C)C[C@H](O)[C@@]12F, which Potency is on record?
A: Its Potency is “inactive”.

Q: With O=S1(=O)CCCO1 as the compound, how does the Potency read?
A: Its Potency is “inactive”.

Q: Which Potency does the source give for CC(=O)Nc1ccc2c(c1)Cc1cc(NC(C)=O)ccc1-2 here?
A: The Potency was “inactive”.

Q: For COc1ccc(C(=O)c2ccccc2O)c(O)c1, which Potency is on record?
A: Its Potency is “inactive”.

Q: For CCCCCCC(C)O (centres undefined), which Potency is on record?
A: The Potency was “inactive”.

Q: Which Potency does the source give for CC1(C)C(C=C(Cl)Cl)C1C(=O)OCc1cccc(Oc2ccccc2)c1 (centres undefined) here?
A: Its Potency is “inactive”.

Q: With Nc1ccc(O)c(N)c1 as the compound, how does the Potency read?
A: Its Potency is “inactive”.

Q: For c1ccc2ncccc2c1, which Potency is on record?
A: Its Potency is “inactive”.

Q: Which Potency does the source give for NC[C@H](O)c1ccc(O)c(O)c1 here?
A: Its Potency is “inactive”.

Q: With OC[C@@H](O)[C@@H](O[C@@H]1O[C@H](CO)[C@H](O)[C@H](O)[C@H]1O)[C@H](O)[C@@H](O)CO as the compound, how does the Potency read?
A: Its Potency is “inactive”.

Q: With C=C[C@@]1(C)CC(=O)[C@]2(O)[C@@]3(C)[C@@H](O)CCC(C)(C)[C@@H]3[C@H](O)[C@H](OC(C)=O)[C@@]2(C)O1 as the compound, how does the Potency read?
A: Its Potency is 1.74 µM (active).

Q: Which Potency does the source give for Cc1ccc([N+](=O)[O-])c(C)c1 here?
A: Its Potency is “inactive”.

Q: Which Potency does the source give for Clc1ccc(Sc2cc(Cl)c(Cl)cc2Cl)cc1 here?
A: Its Potency is “inactive”.

Q: With Nc1cc(Cl)c(N)c(Cl)c1 as the compound, how does the Potency read?
A: The Potency was “inactive”.

Q: With O=C(O)CCCC(=O)O as the compound, how does the Potency read?
A: The Potency was “inactive”.

Q: Which Potency does the source give for c1ccc2c(c1)ccc1cc3c(ccc4ccccc43)cc12 here?
A: Its Potency is “inactive”.

Q: Which Potency does the source give for COC(=O)C(C)Oc1ccc(Oc2ncc(C(F)(F)F)cc2Cl)cc1 (centres undefined) here?
A: The Potency was “inactive”.

Q: For C=CC(=O)OCCCC, which Potency is on record?
A: The Potency was “inactive”.

Q: With CCC(=O)O[C@H]1[C@H](O[C@@H]2[C@@H](C)[C@H](O[C@H]3C[C@@](C)(OC)[C@@H](O)[C@H](C)O3)[C@@H](C)C(=O)O[C@H](CC)[C@@](C)(O)[C@H](O)[C@@H](C)C(=O)[C@H](C)C[C@@]2(C)O)O[C@H](C)C[C@@H]1N(C)C as the compound, how does the Potency read?
A: Its Potency is 32.5 µM (active) and inactive.

From PubChem BioAssay (Tox21)
